Data published in PubChem BioAssay (Tox21).
Values joined by “and” are separate entries in the source; they are usually repeats but may differ in a detail not shown here. Equal entries are not always repeated. Where a structure was tested more than once in an assay, its records may differ in their call. Active and inactive are the calls of the source. Where a call stands in place of a potency, no number is given. Unless noted, calls come from the whole dose curve; as a rule, active = well fitted curve in the direction sought with a large enough effect in the repeat runs; inconclusive = weak or mixed curves; inactive = no such curve, though single readings can be large; an effect the other way counts as inactive or inconclusive.

What was measured:
[1] = qHTS assay to identify small molecule antagonists of the thyroid receptor (TR) signaling pathway - cell viability counter screen (AID 743064); note: nearly all actives have a fitted effect of over 50% in size; note: potency is the fitted concentration of half-maximal effect
Method in brief: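 GH3.TRE-Luc rat pituitary cells carrying a TRE-luciferase reporter were treated with compound plus 1 nM T3 (final) for 23.5 h at 37 °C. Viability was then read in the same wells by CellTiter-Fluor fluorescence after a further 30 min.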

[2] = tested on: thyroid hormone receptor (rat, GH3 cells); assay: qHTS assay to identify small molecule agonists of the thyroid receptor (TR) signaling pathway (AID 743066; calls by dose curve)
[3] = qHTS assay to identify small molecule antagonists of the estrogen receptor alpha (ER-alpha) signaling pathway - cell viability counter screen (AID 743074; calls by dose curve; note: nearly all actives have a fitted effect of over 45% in size; note: potency is the fitted concentration of half-maximal effect)
[4] = qHTS assay to identify small molecule antagonists of the estrogen receptor alpha (ER-alpha) signaling pathway using the BG1 cell line - cell viability counter screen (AID 743081);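 note: compound given together with 17beta-estradiol as the ER stimulus; nearly all actives have a fitted effect of over 45% in size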; note: potency is the fitted concentration of half-maximal effect
[5] = target: Aromatase (Homo sapiens) (UniProt P11511); assay: qHTS assay to identify aromatase inhibitors (AID 743083); note: nearly all actives have a fitted effect of over 55% in size; note: potency is the fitted concentration of half-maximal effect
[6] = qHTS assay to identify aromatase inhibitors - cell viability counter screen (AID 743084);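 note: cells stimulated with testosterone during compound exposure; nearly all actives have a fitted effect of over 55% in size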; note: potency is the fitted concentration of half-maximal effect
[7] = target: Aryl hydrocarbon receptor (Homo sapiens) (UniProt P35869); assay: qHTS assay to identify small molecule that activate the aryl hydrocarbon receptor (AhR) signaling pathway (AID 743085); note: nearly all actives have a fitted effect of over 15% in size; note: potency is the fitted concentration of half-maximal effect;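 for activation: HG2L7.5c1 human HepG2 liver cells with stably integrated DRE-driven firefly reporter; series mostly up to about 70 µM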
Method in brief: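 HepG2 cells (HG2L7.5c1) stably carrying a firefly luciferase reporter driven by 20 dioxin responsive elements were exposed to compound for 24 h at 37C after a 5 h settling period; luminescence rise (ONE-Glo) indicated activation.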

[8] = qHTS assay to identify small molecule that activate the aryl hydrocarbon receptor (AhR) signaling pathway - cell viability counter screen (AID 743086); note: nearly all actives have a fitted effect of over 45% in size; note: potency is the fitted concentration of half-maximal effect
Method in brief: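 HepG2-AhR-luc (HG2L7.5c1) cells, 4000/well, were preincubated 5 h at 37C, exposed to compound in qHTS format for 24 hr at 37C, then given CellTiter-Fluor for 30 min; viability was read as fluorescence in the reporter wells.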

[9] = target: Peroxisome proliferator-activated receptor gamma (Homo sapiens) (UniProt P37231); assay: qHTS assay to identify small molecule agonists of the peroxisome proliferator-activated receptor gamma (PPARg) signaling pathway (AID 743094; active = well fitted activation curve with a large enough effect in the signal ratio in the repeat runs, not every such curve was filed as active; inconclusive = weak or mixed curves, or effect the other way; inactive = no such curve, though single readings can be large or run the other way; the % refers to the signal ratio)
Method in brief: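 Reporter activation was scored by fluorescence of cleaved LiveBLAzer B/G substrate (1 h, room temperature) in PPARg-bla HEK293H cells previously treated 17 h at 37C with DMSO-dissolved compounds.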

[10] = qHTS assay to identify small molecule antagonists of the peroxisome proliferator-activated receptor gamma (PPARg) signaling pathway - cell viability counter screen (AID 743194); note: nearly all actives have a fitted effect of over 55% in size; note: potency is the fitted concentration of half-maximal effect
Method in brief: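 PPARg-UAS-bla HEK293H cells were plated, rested 5 h at 37 C, then treated with compounds plus rosiglitazone (50 nM final) for 17 h at 37 C; viability was then read by CellTiter-Glo luminescence after 30 min at room temperature.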

[11] = qHTS assay for small molecule agonists of the antioxidant response element (ARE) signaling pathway (AID 743202; active = well fitted activation curve with a large enough effect in the signal ratio in the repeat runs, not every such curve was filed as active; inconclusive = weak or mixed curves, or effect the other way; inactive = no such curve, though single readings can be large or run the other way; the % refers to the signal ratio; note: potency is the fitted concentration of half-maximal effect)
Method in brief: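 Steps: seed ARE-bla HepG2 cells (2,000/well); incubate 5 h at 37 C; add compounds by pin tool; incubate 16 h at 37 C; add FRET substrate; read fluorescence after 2 h at RT.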

[12] = qHTS assay for small molecule agonists of the antioxidant response element (ARE) signaling pathway - cell viability counter screen (AID 743203; calls by dose curve; note: nearly all actives have a fitted effect of over 55% in size; note: potency is the fitted concentration of half-maximal effect)
Method in brief: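 Viability counter screen: stably transfected ARE-bla HepG2 line, 16 hrs compound exposure at 37C/5% CO2, ATP-based CellTiter-Glo luminescence measured in the reporter wells.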

[13] = qHTS assay for small molecule activators of the heat shock response signaling pathway (AID 743210; active = well fitted activation curve with a large enough effect in the signal ratio in the repeat runs, with a control signal flat, not every such curve was filed as active; inconclusive = weak or mixed curves; the % refers to the signal ratio;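 note: HeLa cells with beta-lactamase reporter driven by heat shock elements; series mostly up to about 63 µM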)
Method in brief: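 Activation of heat shock element-controlled beta-lactamase expression is measured in HeLa cells by LiveBLAzer FRET fluorescence, with compound exposure lasting 5 h at 37 C and substrate loading 2.5 h at room temperature.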

[14] = qHTS assay for small molecule activators of the heat shock response signaling pathway - cell viability counter screen (AID 743209); note: nearly all actives have a fitted effect of over 50% in size; note: potency is the fitted concentration of half-maximal effect
Method in brief: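 Viability of HSE-bla HeLa cells is measured with CellTiter-Glo in the wells already used for the reporter read. Compound exposure lasts 5 h at 37 C, and luminescence is read after 30 min at room temperature.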

[15] = target: Estrogen receptor (Homo sapiens) (UniProt P03372); assay: qHTS assay to identify small molecule agonists of the estrogen receptor alpha (ER-alpha) signaling pathway (AID 743075; calls by dose curve; note: potency is the fitted concentration of half-maximal effect)
[16] = target: Estrogen receptor (Homo sapiens) (UniProt P03372); assay: qHTS assay to identify small molecule agonists of the estrogen receptor alpha (ER-alpha) signaling pathway using the BG1 cell line (AID 743079); note: nearly all actives have a fitted effect of over 20% in size; note: potency is the fitted concentration of half-maximal effect
[17] = qHTS assay to identify small molecule antagonists of the estrogen receptor alpha (ER-alpha) signaling pathway using the BG1 cell line (AID 743080; calls by dose curve;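 note: BG1 cells stimulated with 17beta-estradiol alongside compound; nearly all actives have a fitted effect of over 25% in size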; note: potency is the fitted concentration of half-maximal effect)
Method in brief: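 BG1-Luc-4E2 cells (endogenous full-length ER-alpha, stable 4×ERE-luciferase) were starved 5 days in phenol-red-free medium with 10% charcoal-stripped FBS, plated 24 h, then given compound plus 17beta-estradiol for 21.5 h at 37 C; ONE-Glo luminescence read after 30 min.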

[18] = target: Estrogen receptor (Homo sapiens) (UniProt P03372); assay: qHTS assay to identify small molecule antagonists of the estrogen receptor alpha (ER-alpha) signaling pathway (AID 743069; active = well fitted curve in the direction sought with a large enough effect in the signal ratio in the repeat runs, not every such curve was filed as active; inconclusive = weak or mixed curves, or effect the other way; inactive = no such curve, though single readings can be large or run the other way; the % refers to the signal ratio)
Method in brief: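 Screening used a UAS-driven beta-lactamase reporter integrated into HEK293 cells expressing ER-alpha, stimulated with 17beta-estradiol alongside test compounds over 18 hr at 37C; signal came from LiveBLAzer B/G FRET fluorescence.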

[19] = target: Peroxisome proliferator-activated receptor gamma (Homo sapiens) (UniProt P37231); assay: qHTS assay to identify small molecule antagonists of the peroxisome proliferator-activated receptor gamma (PPARg) signaling pathway (AID 743191; calls by dose curve; note: series mostly up to about 63 µM; nearly all actives have a fitted effect of over 30% in size)
Method in brief: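 GeneBLAzer PPARg UAS-bla HEK293H cells carrying a UAS-driven beta-lactamase reporter were plated at 3000 cells/well, preincubated 5 h at 37C, then given compound for 17 h at 37C; LiveBLAzer B/G FRET substrate was read after 1 h at room temperature.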

Chain of Aryl hydrocarbon receptor (Homo sapiens) (P35869 whole entry, looked up): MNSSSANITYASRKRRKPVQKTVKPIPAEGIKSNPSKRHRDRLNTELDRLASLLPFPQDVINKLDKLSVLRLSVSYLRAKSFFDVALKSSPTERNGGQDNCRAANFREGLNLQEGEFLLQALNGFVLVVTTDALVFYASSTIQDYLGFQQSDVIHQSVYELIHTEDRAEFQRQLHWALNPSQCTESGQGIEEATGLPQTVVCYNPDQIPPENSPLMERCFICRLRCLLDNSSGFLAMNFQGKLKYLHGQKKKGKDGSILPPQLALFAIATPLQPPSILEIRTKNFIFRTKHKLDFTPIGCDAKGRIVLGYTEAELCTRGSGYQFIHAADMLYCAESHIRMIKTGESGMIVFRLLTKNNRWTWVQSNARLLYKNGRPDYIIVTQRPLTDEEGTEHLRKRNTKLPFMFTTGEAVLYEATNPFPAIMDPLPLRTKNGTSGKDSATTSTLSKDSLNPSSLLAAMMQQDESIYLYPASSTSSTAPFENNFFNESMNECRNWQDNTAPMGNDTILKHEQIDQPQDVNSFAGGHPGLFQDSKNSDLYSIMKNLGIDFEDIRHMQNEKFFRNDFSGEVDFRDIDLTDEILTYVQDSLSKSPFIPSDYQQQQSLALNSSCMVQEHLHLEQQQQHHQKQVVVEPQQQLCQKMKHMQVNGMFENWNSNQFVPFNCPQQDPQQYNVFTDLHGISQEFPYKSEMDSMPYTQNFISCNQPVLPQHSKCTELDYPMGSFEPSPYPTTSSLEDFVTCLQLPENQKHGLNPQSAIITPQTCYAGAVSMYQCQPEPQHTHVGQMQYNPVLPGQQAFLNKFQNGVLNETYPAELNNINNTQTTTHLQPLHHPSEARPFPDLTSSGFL
Chain of Estrogen receptor (Homo sapiens) (P03372 whole entry, looked up): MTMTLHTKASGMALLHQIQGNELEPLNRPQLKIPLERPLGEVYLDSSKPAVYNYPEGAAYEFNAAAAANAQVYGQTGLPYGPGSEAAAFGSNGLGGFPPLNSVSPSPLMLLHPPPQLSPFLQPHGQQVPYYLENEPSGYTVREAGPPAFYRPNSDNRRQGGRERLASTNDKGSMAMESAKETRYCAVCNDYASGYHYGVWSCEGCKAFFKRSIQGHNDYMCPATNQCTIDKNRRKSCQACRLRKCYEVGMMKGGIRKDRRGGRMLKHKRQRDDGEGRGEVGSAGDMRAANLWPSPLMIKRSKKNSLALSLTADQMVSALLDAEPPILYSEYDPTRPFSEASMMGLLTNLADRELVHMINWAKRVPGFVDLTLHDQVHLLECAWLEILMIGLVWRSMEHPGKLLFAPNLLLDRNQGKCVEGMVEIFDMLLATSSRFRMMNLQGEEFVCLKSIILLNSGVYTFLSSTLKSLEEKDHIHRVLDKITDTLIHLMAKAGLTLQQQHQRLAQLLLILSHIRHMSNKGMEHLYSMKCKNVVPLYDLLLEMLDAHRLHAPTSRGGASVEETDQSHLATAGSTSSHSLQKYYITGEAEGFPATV
Chain of Peroxisome proliferator-activated receptor gamma (Homo sapiens) (P37231 whole entry, looked up): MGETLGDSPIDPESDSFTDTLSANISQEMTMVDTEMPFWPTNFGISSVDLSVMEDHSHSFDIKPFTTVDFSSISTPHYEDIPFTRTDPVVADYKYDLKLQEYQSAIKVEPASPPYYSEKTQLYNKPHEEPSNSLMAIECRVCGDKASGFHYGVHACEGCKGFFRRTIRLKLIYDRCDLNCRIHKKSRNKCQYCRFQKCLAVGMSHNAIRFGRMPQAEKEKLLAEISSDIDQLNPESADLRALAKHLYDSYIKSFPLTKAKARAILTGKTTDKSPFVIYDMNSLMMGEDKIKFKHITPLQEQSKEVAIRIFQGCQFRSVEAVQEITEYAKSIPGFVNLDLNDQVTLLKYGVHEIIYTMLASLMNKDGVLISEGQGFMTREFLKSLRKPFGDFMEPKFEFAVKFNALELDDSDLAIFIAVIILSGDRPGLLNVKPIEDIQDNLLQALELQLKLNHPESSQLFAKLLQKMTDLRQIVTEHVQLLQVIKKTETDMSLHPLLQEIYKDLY
Chain of Aromatase (Homo sapiens) (P11511 whole entry, looked up): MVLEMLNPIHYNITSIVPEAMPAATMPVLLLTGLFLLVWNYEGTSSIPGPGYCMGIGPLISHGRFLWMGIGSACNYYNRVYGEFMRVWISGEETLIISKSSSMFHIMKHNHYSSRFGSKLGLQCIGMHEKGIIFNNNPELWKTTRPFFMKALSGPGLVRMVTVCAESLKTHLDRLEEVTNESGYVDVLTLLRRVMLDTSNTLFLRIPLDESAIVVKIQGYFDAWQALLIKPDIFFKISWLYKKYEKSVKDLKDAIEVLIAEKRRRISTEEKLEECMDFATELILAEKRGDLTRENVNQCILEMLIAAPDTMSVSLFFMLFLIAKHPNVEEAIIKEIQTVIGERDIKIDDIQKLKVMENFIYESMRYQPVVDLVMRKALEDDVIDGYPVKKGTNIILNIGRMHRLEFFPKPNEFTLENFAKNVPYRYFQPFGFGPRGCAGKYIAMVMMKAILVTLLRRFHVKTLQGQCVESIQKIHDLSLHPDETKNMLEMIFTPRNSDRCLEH

Compound	Potency [1]	outcome [2]	Potency [3]	Potency [4]	Potency [5]	Potency [6]	Potency [7]	Potency [8]	Potency [9]	Potency [10]	Potency [11]	Potency [12]	Potency [13]	Potency [14]	Potency [15]	Potency [16]	Potency [17]	Potency [18]	Potency [19]
Cc1cccc2cccnc12	inactive	inactive	inactive	inactive	inactive	inactive	inactive	inactive	inactive	inactive	inactive	inactive	inactive	–	–	–	–	–	–
O=c1[nH]c2ccccc2n1CCCN1CCN(C(c2ccccc2)c2ccccc2)CC1	23.7 µM (active)	inactive	inactive	–	inactive	inactive	–	–	–	inactive	–	29.8 µM (active)	–	inactive	–	–	–	–	–
Cc1ccc(O)c(O)c1	29.8 µM (active)	inactive	inactive	–	66.6 µM (active)	–	29.8 µM (active)	–	–	inactive	–	inactive	–	inactive	53.4 µM [inconclusive] (active)	inactive	inactive	–	–
COc1ccc(-c2coc3cc(O)ccc3c2=O)cc1	inactive	inactive	inactive	inactive	inactive	inactive	6.86 µM (active)	inactive	inactive	inactive	–	inactive	–	inactive	7.76 µM [inconclusive] (active)	1.54 µM (active)	–	–	–
CCCCCCCCCCCCCC[N+](C)(C)Cc1ccccc1	11.9 µM (active) and 13.9 µM (active)	inactive	21.3 µM (active) and 22.2 µM (active)	inactive	29.8 µM (active) and 13.9 µM (active)	inactive and 24.7 µM (active)	inactive	69.6 µM (active)	inactive	22.2 µM (active) and 29.8 µM (active)	–	69.6 µM (active)	–	44.3 µM (active) and 26.6 µM (active)	inactive	–	26.6 µM (active)	–	–
O=C1c2ccccc2C(=O)N1SC1CCCCC1	30.6 µM (active) and 21.7 µM (active)	inactive	–	inactive	43.2 µM (active)	27.3 µM (active) and 24.3 µM (active)	inactive	inactive	–	54.9 µM (active)	–	48.5 µM (active) and 34.4 µM (active)	–	54.9 µM (active)	inactive	inactive	inactive	–	–
c1ccsc1	inactive	inactive	inactive	inactive	inactive	–	inactive	inactive	inactive	inactive	–	inactive	inactive	inactive	inactive	–	–	inactive	–
C=C(CC)C(=O)c1ccc(OCC(=O)O)c(Cl)c1Cl	68.1 µM (active)	inactive	inactive	inactive	inactive	inactive	inactive	inactive and 68.1 µM (active)	–	inactive	0.764 µM (active)	inactive	–	18.8 µM (active)	inactive and 68.7 µM [fluorescent] (active)	inactive	–	–	–
CC(C)CCOC(=O)/C=C/c1ccccc1	inactive	inactive	–	inactive	inactive	inactive	inactive	inactive	inactive	–	–	inactive	inactive	inactive	inactive	24.4 µM (active)	–	–	–
CCOc1ccc2ccccc2c1C(=O)N[C@@H]1C(=O)N2[C@@H]1SC(C)(C)[C@@H]2C(=O)O	inactive	inactive	inactive	inactive	inactive	inactive	inactive	inactive	inactive	inactive	4.73 µM (active)	inactive	–	inactive	inactive	inactive	inactive	–	–
O=C(O)c1cc(O)c2ccccc2c1O	9.69 µM (active)	inactive	inactive	–	9.69 µM (active)	15.4 µM (active)	4.86 µM (active)	54.5 µM (active)	inactive	49 µM (active)	–	30.6 µM (active)	–	21.9 µM (active)	inactive	–	–	–	–
CCCNCCC	inactive	inactive	–	inactive	inactive	inactive	inactive	inactive	inactive	inactive	inactive	inactive	inactive	inactive	–	–	–	–	–
OC[C@H]1O[C@H](O[C@H]2O[C@H](CO)[C@@H](O)[C@H](O)[C@H]2O)[C@H](O)[C@@H](O)[C@@H]1O	inactive	inactive	inactive	–	inactive	inactive	inactive	inactive	inactive	inactive	inactive	inactive	–	inactive	–	–	–	–	inactive
O=c1c(O)c(-c2ccc(O)cc2O)oc2cc(O)cc(O)c12	inactive	inactive	inactive	inactive	inactive	–	inactive	–	inactive	inactive	–	inactive	–	inactive	inactive	–	inactive	–	–
O=C(Nc1ccc2c(O)c(N=Nc3ccc(N=Nc4ccc(S(=O)(=O)O)cc4)cc3)c(S(=O)(=O)O)cc2c1)c1ccccc1	30.6 µM (active)	inactive	inactive	27.3 µM (active)	–	8.63 µM (active)	inactive	–	inactive	inactive	–	inactive	inactive	inactive	inactive	–	–	–	inactive
COCCOc1cc2cc(C(=O)NC3CCN(C(C)C)CC3)n(CC(=O)Nc3ccc(Cl)cn3)c2cn1	60.4 µM (active)	inactive	inactive	inactive	inactive	inactive	48 µM (active)	inactive	–	inactive	inactive	inactive	–	–	–	–	–	–	–
COC(=O)Nc1nc2ccc(C(=O)c3ccccc3)cc2[nH]1	0.285 µM (active)	–	–	inactive	inactive	inactive	4.52 µM (active)	inactive	inactive	inactive	–	–	inactive	inactive	–	inactive	inactive	–	–
